We go through 32 molecules from PubChem BioAssay (NCI).

This is part of a sample that, as a whole, favours compounds with a hit. Of some 83,000 tested, about 20% had one in any assay.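 The test compound was applied at a single concentration to cells in 96-well plates for 48 hours, and percent growth was recorded.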 Calls of active or inactive are those of the source. Rule for the calls: active = growth percent below 10; inactive = the rest.

One assay has as its system SR leukemia. The experiment in a line: NCI-60 one-dose screen, 48 h (100 = growth as untreated, 0 = no growth, -100 = all killed). Conditions: 10 µM unless noted.
Turning to `CC(=O)OC[C@H]1O[C@H](OC(C)=O)[C@H](NC(=O)/C=C/CCl)[C@@H](OC(C)=O)[C@@H]1OC(C)=O`, the growth is 44.5% (inactive).
Regarding `COc1cc(-c2nc(C(=O)NCC(=O)NO)nn2-c2ccc(Cl)cc2)cc(OC)c1OC`, the growth is 84.8% (inactive).
Regarding `C=C1C(=O)O[C@H]2[C@H]1CC/C(COC(=O)NCCc1ccc(OC)c(OC)c1)=C\CC[C@@]1(C)O[C@@H]21`, the growth is 11.2% (inactive).
On the same count and under the same terms, then `CC/C=C\C[C@H](O)C/C=C1/C(=O)C=C[C@@]1(C)C/C=C\CCCC(=O)OC`, with 103% (inactive); and `Cc1ccc2oc(=O)cc(C3c4ccc([nH]4)C(c4cc(=O)oc5ccc(C)cc45)c4ccc([nH]4)C(c4cc(=O)oc5ccc(C)cc45)c4ccc([nH]4)C(c4cc(=O)oc5ccc(C)cc45)c4ccc3[nH]4)c2c1` (configuration not stated), with -36.5% (active).
For `COc1cccc2c1C(=O)c1c(O)c3c(c(O)c1C2=O)C[C@](O)(C(=O)CO)C[C@H]3O[C@@H]1C[C@@H](NC(=O)CCCCCN(C)C2(c3ccc(F)cc3)CC3CCC2C3)[C@H](O)[C@@H](C)O1` (some centres not stated), the growth is -45.7% (active).
Consider `NC(=NCCCC1(c2ccccc2)CCCC1)Nc1ccc(Cl)cc1`, for which the growth is -39.7% (active).
For the molecule `CCC#CC[C@H](O)C/C=C1/C(=O)C=C[C@@H]1C/C=C\CCCC(=O)OC`, the growth was -8.41% (active).
Take `O=c1oc2c(C(F)(F)F)cccc2cc1-c1csc(Nc2ccc(OCCF)cc2)n1`: the growth was 6.43% (active).
Still for that read-out and setting: then `CNC(=O)c1cc(Oc2ccc(NC(=O)Nc3ccc(Cl)c(SC)c3)c(F)c2)ccn1`, with 31.4% (inactive); and `c1ccc2[nH]c(-c3ccc(Nc4nc(N5CCCC5)nc5[nH]ncc45)cc3)nc2c1`, with -31.1% (active); and `CC/C=C\C/C=C\C[C@H]1C/C=C2/C(=O)C=C[C@@H]2C/C=C\CCC(=O)O1`, with 0.464% (active).
As for `COc1ccc(CN2c3ccccc3Sc3ccccc32)cc1O`, the growth was 16.1% (inactive).
For the molecule `CCOc1ccc(-n2nc(C(=O)Nc3cc(OC)c(OC)c(OC)c3)nc2-c2cc(OC)c(OC)c(OC)c2)cc1`, the growth is 40.7% (inactive).
Same read-out and setting: then `CC/C=C\C[C@H]1C/C=C2/C(=O)C=C[C@H]2C/C=C\CCCC(=O)O1`, with 4.6% (active).

The next assay relates to RPMI-8226 leukemia. Described as above. The settings on record: 10 µM unless noted.
On to `COc1cc2c(cc1O)CC[C@@H]1[C@@H]2CC[C@]2(C)[C@@H](NCCN(C)C)CC[C@@H]12`, for which the growth is -59.9% (active).
Consider `COc1cccc2c1C(=O)c1c(O)c3c(c(O)c1C2=O)C[C@](O)(C(=O)CO)C[C@H]3O[C@@H]1C[C@@H](NC(=O)CCCN(C)C2(c3ccc(F)cc3)CC3CCC2C3)[C@H](O)[C@@H](C)O1` (some centres not stated), for which the growth was -41% (active).
On to `O=c1cc(CSc2nnc(SCc3cc(=O)oc4c3ccc3ccccc34)o2)c2ccc3ccccc3c2o1`, for which the growth was 99.8% (inactive).
On the same count and under the same terms, then `COc1cc2c(cc1O)CC[C@@H]1[C@@H]2CC[C@]2(C)[C@@H](OCCN(C)C)CC[C@@H]12`, with 5.96% (active); and `COc1ccc(-c2nnc(SCC(=O)c3ccc(Cl)cc3)o2)cc1`, with 101% (inactive).
As to `NC(=NCCCOc1ccc(Cl)cc1)Nc1ccc(C(F)(F)F)cc1`, the growth was -1.68% (active).
Consider `CCCCC[C@H]1C/C=C2/C(=O)C=C[C@@H]2C/C=C\CCCC(=O)O1`, for which the growth is -13.4% (active).
Consider `CNC(=O)c1cc(Oc2ccc(NC(=O)Nc3ccc(Cl)c(OC(F)(F)F)c3)c(F)c2)ccn1`, for which the growth was 13.6% (inactive).
Take `COc1ccc2c(c1)C(=O)/C(=C/c1cccnc1)CC2`: the growth is 1.31% (active).
As to `COc1cccc(-c2nc(SCC(=O)Nc3ccc(C(=O)/C=C/c4ccc(OC)c(OC)c4)cc3)[nH]c(=O)c2C#N)c1`, the growth is 93.3% (inactive).
On to `CCCn1c(=O)[nH]c(N)c([C@H]2c3ccccc3Oc3[nH]c(=O)n(CCC)c(=O)c32)c1=O`, for which the growth is 81.7% (inactive).
In the case of `C=C1C(=O)O[C@H]2[C@H]1CC/C(COC(=O)NCc1ccc(OC)c(OC)c1)=C\CC[C@@]1(C)O[C@@H]21`, the growth was 25.1% (inactive).
For `N#CN1CC[C@H](C(=O)Nc2cc3cc(C(N)=O)ccc3cn2)C1`, the growth is 8.19% (active).
Take `O=C1c2c(O)cc(O)cc2-c2c(-c3ccc(O)cc3)oc3cc(O)cc1c23`: the growth was 41.8% (inactive).
As for `O=C1/C(=C/c2ccccc2O)N=C2SCCCN12`, the growth was 103% (inactive).
`COc1ccc(CN2c3ccccc3Sc3ccccc32)c(C(F)(F)F)c1`: the growth was 28.8% (inactive).
With `COc1ccc(-c2nc(SCC(=O)Nc3ccc(C(=O)/C=C/c4ccc(Cl)cc4)cc3)[nH]c(=O)c2C#N)cc1`, the growth was 98.3% (inactive).
